# TWEAK-Fn14 inh – blocks TWEAK-Fn14 interaction in a reporter cell assay. TWEAK-stimulated Fn14 reporter cells, luciferase luminescence, 8 h. inhibition, % at 10 µM. actives 2% (n = 360,000). AID 1159606; in the data active = inhibition above about 50%
# TRPM1 prom inh – MITF TRPM1 promoter inhibition in SK-MEL-5 cells; SK-MEL-5 TRPM1 promoter luciferase, 24 h; inhibition, % at 12.5 µM; actives 0.83% (n = 330,000); AID 488899;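 active = mean inhibition across replicates of 60% or more, whatever share of single replicates reaches that level; inconclusive = some that reach 60%, reason not given; inactive = mean inhibition across replicates below 60%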
# TROY signal inh – TROY signaling inhibition | Q293 LMP1-TROYcd NF-kB luciferase reporter, 4 h | actives 0.98% (n = 360,000) | AID 1347056 | inhibition, % at 10 µM;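 active = compounds whose plate-normalised and pattern-corrected inhibition of the luciferase reporter signal at the single screening dose is 50% or more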
# HIF-2a inh – inhibitors of HIF-2a | 786-0 RCC cells HIF-2a reporter, luciferase luminescence, overnight | inhibition, % at 18.8 µM | actives 0.72% (n = 360,000) | AID 624352;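 active = inhibition of the luminescence signal of 40% or more relative to plate controls, in a single-dose primary screen at 18.75 µM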
# Peg3 prom inh-1 – Peg3 promoter activity inhibition. HeLa PEG-Prom luciferase reporter, luminescence, overnight. inhibition, % at 20 µM. actives 1.7% (n = 360,000). AID 588405;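 active = inhibition of at least 50% at 20 µM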
# LMP1 NFkB inh – reduces LMP1-driven NF-kappaB luciferase signal. LMP1-induced NF-kappaB luciferase reporter cells, luminescence. inhibition, % at 12.5 µM. AID 504558. actives 0.69% (n = 350,000); in the data active = inhibition above about 41%; inconclusive = no clear call, values can overlap the other calls
# Peg3 prom inh-2 – Peg3 promoter inhibition confirmation; shares compounds with Peg3 prom inh-1; HeLa PEG-Prom luciferase reporter, luminescence, overnight; inhibition, % at 20 µM; actives 84% (n = 1,300);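 active = at 20 µM dose, 40% or more inhibition averaged across four replicates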
# A number is an active result; - = inactive; ? = inconclusive; . = no result given. A selection: hits, their analogues and other compounds. The true share with any hit is near 4%.
SMILES,TWEAK-Fn14 inh,TRPM1 prom inh,TROY signal inh,HIF-2a inh,Peg3 prom inh-1,LMP1 NFkB inh,Peg3 prom inh-2
CCCc1nc(SCC(=O)N2CCCc3ccccc32)c2c(=O)n(C)c(=O)n(C)c2n1,-,.,-,-,53,-,46
CN(C)CCCNC(=O)c1ccc(-c2cc3nc(NCc4cccnc4)n(C)c(=O)c3s2)cc1,-,.,-,-,-,.,.
COc1ccc2nc(C)cc(SCC(=O)N/N=C/c3c(OC)ccc4ccccc34)c2c1,-,-,-,-,63,-,-
N/C(=N\OC(=O)c1ccccc1Cl)c1ccccn1,102,66,70,-,59,65,-
CN(C)c1ccc(C(C(=O)NCc2ccccc2)N(Cc2ccco2)C(=O)c2snc(C(N)=O)c2N)cc1 (stereo not drawn),-,-,-,-,61,-,45
Cc1ccc(C(=O)Nc2nc3ccccc3[nH]2)cc1,97,73,71,63,71,63,64
CC1=C(CC[C@@H](C)CO)OC2CC3C4CCC5CC(O)CCC5(C)C4CC(=O)C3(C)C12 (stereo partly drawn),-,.,-,-,65,-,58
Cc1ccc(C2=NC(=O)/C(=C/c3cc(O)c(O)c(Br)c3)S2)cc1,-,-,-,-,67,-,67
CN(CC(=O)Nc1ccc(Cl)c(C(F)(F)F)c1)C(=O)c1cc(-c2ccncc2)nc2ccccc12,-,-,-,-,77.1,-,91.5
CCOC(=O)c1ccc2ncc(C(=O)OCC)c(NCCN(C)C)c2c1,-,-,-,-,55,-,55
Cc1ccc(Cl)cc1Nc1nc(-c2sc(NC(=O)c3ccco3)nc2C)cs1,-,68,-,-,90,-,88
O=C(CN1C(=O)C2CC=CCC2C1=O)Nc1nc(-c2ccc(F)c(F)c2)cs1 (stereo not drawn),-,-,-,-,-,-,.
COc1ccc(-c2nc(NC(=O)c3n[nH]c(=O)c4ccccc34)sc2C)cc1,-,-,-,-,59.6,-,48.1
O=C(Cn1cnc2c(NCc3ccccc3)ncnc21)NCCCc1ccccc1,-,-,-,-,-,-,.
Cc1csc(NC(=O)C2CC(=O)N(c3ccc4c(c3)OCCO4)C2)n1 (stereo not drawn),-,-,-,-,-,-,.
COc1ccc(NC(=O)CCCC(=O)OCC(F)(F)C(F)F)cc1,-,-,-,-,-,-,.
CC1=NN(c2nc(-c3ccc(C)cc3)cs2)C(=O)C1N=Nc1ccc2ccccc2c1 (stereo not drawn),-,-,-,-,-,-,.
O=C(NC(=S)Nc1ccccc1N1CCOCC1)c1ccc(-c2cccc(Cl)c2)o1,-,-,-,-,-,-,.
Cc1cccc(C(=O)N2CCCC(Nc3ccc(C)c(C)c3)C2)n1 (stereo not drawn),-,-,-,-,-,-,.
O=C(NCCCN1CCCC1=O)C(=O)NCC1OCCN1S(=O)(=O)c1cc(F)ccc1F (stereo not drawn),-,.,-,-,-,-,.
N/C(=N\OC(=O)c1ccc(Cl)cc1)c1ccccn1,101,-,70,-,78,-,-
NC(c1ccccc1)c1ccncc1 (stereo not drawn),-,-,-,-,-,-,.
O=C(CCc1ccccc1)NC(NC(=S)Nc1ccc(Br)cc1)C(Cl)(Cl)Cl (stereo not drawn),-,-,-,-,53,-,-
Cc1cccc(C)c1NC(=O)CN1CCc2ccccc2C1,-,-,-,-,-,-,.
CCCCNC(=O)C1(C)CCN1Cc1cccc2c(OC)cc(C(=O)OCC)cc12 (stereo not drawn),-,.,-,-,57,.,-
SMILES,TWEAK-Fn14 inh,TRPM1 prom inh,TROY signal inh,HIF-2a inh,Peg3 prom inh-1,LMP1 NFkB inh,Peg3 prom inh-2
COCCn1c(-c2ccc(-c3ccc([N+](=O)[O-])cc3Br)o2)nc2c1c(=O)[nH]c(=O)n2CC(C)C,-,-,-,-,52,-,-
COc1ccc(C(=O)NNC(=O)c2ccccn2)cc1,102,85,87,83,105,-,95
O=C(CSc1nc2ccccc2c(=O)n1-c1ccccc1)N1CCc2ccccc2C1,-,-,-,-,-,-,.
CC(=O)C1CCC2C3C=CC4=CC(=O)CCC4(C)C3CCC12C (stereo not drawn),-,.,-,-,-,.,.
O=C(NCc1n[nH]c(=S)n1-c1ccc(Cl)c(Cl)c1)c1ccco1,-,-,-,-,-,-,.
Cc1ccccc1-c1ccc(/C=C2/SC(N3CCOCC3)=NC2=O)o1,-,-,-,-,-,-,.
CC(C)C[C@@H](CN1CCCC1CN1C(=S)NC[C@@H]1Cc1ccc(O)cc1)N1C[C@H](Cc2ccccc2)N(CC2CCCCCC2)C1=S (stereo partly drawn),-,-,-,-,-,-,.
Cc1ccc(C)c(S(=O)(=O)N2CCN(c3nc(-c4cccnc4)nc4ccccc34)CC2)c1,-,-,-,-,64,-,47
CC(C)CC(=O)Nc1nnc(SCC(=O)Nc2ccc3c(c2)OCO3)s1,-,-,-,-,-,-,.
COc1cccc2c1-c1c(O)cccc1C2=O,-,-,-,-,-,-,.
O=C(NS(=O)(=O)c1ccccc1)c1cccc(Br)c1,-,-,-,-,-,-,.
CN1CCC(N(C)S(=O)(=O)c2ccc(NC(=O)COc3ccc(Br)cc3Cl)cc2)CC1,-,-,-,-,70.8,-,70.6
CN(C)CCCNc1ncnc2oc(-c3ccccc3)c(-c3ccccc3)c12,-,-,-,-,97,-,97
CCCCCN1C=CC(=C2C(=O)c3ccccc3C2=O)C=C1,77,99,78,88,103,76,91
COc1cc(CNCCN2CCOCC2)ccc1OCc1ccc(Cl)cc1Cl,-,-,-,-,57,-,79
CC(=O)Nc1ccc(NC(=O)[C@@H](NC(=O)c2ccccc2F)C(C)C)cc1,-,-,-,-,-,-,.
CC(C)CC(=NNC(=O)c1ccncc1)c1cc(Cl)ccc1O,-,-,-,-,64,73,73
CCOC(=O)c1ccc(NC(=O)C2CCCN(S(=O)(=O)c3ccc(F)cc3)C2)cc1 (stereo not drawn),57.5,-,-,-,73.7,-,56.3
COc1ccc(C(=O)O/N=C(\N)c2ccccn2)cc1,103,81,84,-,99,81,92
NC(N)=N/N=C/c1cccc(Cl)c1Cl,-,-,-,-,76,-,80
CC1=NN(c2nc(-c3ccc(C)cc3)cs2)C(=O)C1N=Nc1ccc(C(N)=O)cc1 (stereo not drawn),-,101.6,-,-,102.4,-,-
Cc1cc(C2=NNC(=NC3CC3)SC2)c(C)n1Cc1ccco1,61,91,-,80,86,79,90
O=C(Nc1ccc(-c2nc3ncccc3o2)cc1)c1ccc([N+](=O)[O-])o1,-,77,-,-,100,-,-
Cc1ccc(C(=O)Nc2cnc3ccccc3c2)cc1,105,84,87,84,99,79,94
NC(=O)c1cc[n+](Cc2ccccc2Cl)cc1,-,-,-,-,-,-,.
COC(=O)C1=CN(c2ccc(C(C)(C)C)cc2)C(N)=C(C#N)C1c1ccccc1F (stereo not drawn),.,.,.,-,.,.,.
